The campaign covered roughly 53,000 compounds. About 900 (1.7%) showed an effect of 50% or more. This is one part of a sample in which strong results are shown more often than they occur.
Test system: Mycobacterium tuberculosis
Experiment: Cornell - Phenotypic assay to identify agents that inhibit growth of Mycobacterium tuberculosis
Assay type: functional
Set-up: scale not given: direction of the effect not stated beside the values
Details: 10 mM as filed; unlikely as a test dose

SMILES | Percent Effect [%]
CCOc1ccc(Cl)cc1C1CCCN1.Cl (stereo not given) | -3.998
Cc1cc2c(cc1C)OC1(C=C2)CCN(CC(=O)N2CCOCC2)CC1 | 44.67
CC(=O)c1ccc(Nc2nc(N)nc3c2nc(C)n3C)cc1 | 11.87
CO[C@@H]1CCN(c2nnc(C)s2)C[C@@H]1Cc1cccc(C)c1.O=C(O)C(F)(F)F | 41.6
OCCN1CCN(Cc2cc(Cl)cc3cccnc23)CC1 | -20.78
Cn1cccc1C(=O)N1CCC2(CC1)CN(S(C)(=O)=O)c1ccccc12 | 9.432
Cc1ccc(C(O)CNCc2c(C(C)C)nn(C)c2N(C)C)cc1 (stereo not given) | 104.4
Cc1cn2nc(N3CCn4c(nnc4C(C)C)C3)sc2n1 | -4.534
Cc1noc(C(C)C)c1C(=O)NS(=O)(=O)c1ccc(Cl)cc1 | 78.7
COc1cc2c(cc1CN1CCC3(CCCN(C)C3=O)C1)OCCO2 (stereo not given) | 14.22
CCSCCNc1cc(C)nc2c(C)c(C)nn12 | 75.01
O=C(c1cc(-n2cccn2)ccn1)N(CC(F)(F)F)C1CCCC1 | 17.65
O=C(c1cnco1)N1CCC(Cc2ccc3ncccc3c2)CC1 | 9.774
Cc1cc(N(C)C)nc(C2(C)CCCN2C(=O)c2cncnc2C)n1 (stereo not given) | -9.352
CCc1ccc(CN2CCN(c3ncc(Cl)cn3)CC2)nc1 | 55.1
COC(=O)C(NC(=O)c1ccc(N(C)C)nc1)c1ccccc1 (stereo not given) | 107.9
CCc1ccc(CN(C)c2cc(COC)nc3ccnn23)cc1 | 59.92
COCC1CCCN(C(=O)c2ccc(NC(=O)CC(C)C)c(C)c2)C1 (stereo not given) | -1.652
CCOC(=O)[C@@H]1[C@@H](O)C(=O)N(C)C12CCN(C(=O)OC)CC2 | -16.14
CN(C)C(=O)CN1CCN(c2cc(N3CCCC3CO)ncn2)CC1 (stereo not given) | 1.672
Cc1cc2nc(C(C)C)cc(N3CCC(N(C)C)C3)n2n1 (stereo not given) | 32.15
Cc1nn(CCNc2ncnc3c2NC(=O)CN3)c(C)c1Cl | 45.57
Fc1cnc(N2CCOC3(CCN(Cc4cccs4)CC3)C2)nc1.O=C(O)C(F)(F)F.O=C(O)C(F)(F)F | 5.693
Cc1cccc(CN(Cc2ccccn2)Cc2ncc(C(C)(C)C)o2)c1 | 69.04
CCC(NC(=O)Nc1ccc(OC)c(C)c1)c1noc(C)n1 (stereo not given) | -4.83
O=C(NCCc1cc(N2CCOCC2)nc(NC2CC2)n1)C1CCCO1 (stereo not given) | 34.16
CCOc1ccc(S(=O)(=O)NC(=O)c2c(C)noc2C(C)C)cc1 | 49.48
CNc1[nH]nc(N)c1C(=O)Nc1ccc(OC)cc1 | -4.193

SMILES | Percent Effect [%]
FC(F)c1nnc2ccc(N3CCC4(CCOC4)C3)nn12 (stereo not given) | 23.66
Cc1cc(-c2cnc(NCc3ccncc3)nc2C(C)C)on1 | 71.23
CCc1nnc(CN(C)c2cc(C)nc3c(C)c(C)nn23)o1 | -22.97
CN(C(=O)Cc1cccs1)C1CCN(c2ccccn2)CC1 | -44.78
Cc1nn(C)cc1CN1CCc2nc3sccc3c(=O)n2CC1 | 50.52
CS(=O)(=O)N1CCN(C(=O)c2cncs2)CC(C(N)=O)C1 (stereo not given) | 53.86
Cc1cnn(C2CCCN(C(=O)CCCc3ccccn3)C2)c1 (stereo not given) | 2.711
COc1ccc(C(=O)N2CCCC(C)C2)cc1F (stereo not given) | -4.81
COc1ccc(Cl)cc1S(=O)(=O)N(C)CC(N)=O | 28.08
O=C(O)C(F)(F)F.O=C(O)C(F)(F)F.c1cc(CN2CCc3ncc(CN4CCOCC4)n3CC2)cs1 | -22.34
Cc1nn(-c2ccc(F)cc2)c2[nH]nc(N)c12 | 67.22
COCCN1CCC2(CC1)CN(C(=O)Cc1cccnc1)CCO2.O=C(O)C(F)(F)F.O=C(O)C(F)(F)F | 26.19
Cc1nn(CCCNC(=O)C2CCN(S(C)(=O)=O)CC2)cc1Cl | 12.8
COc1ccccc1CN(C)C(=O)CN1CC(n2nc(C)cc2C)C1 | 65.44
Cc1cccc(NC(=O)c2csc(NCC(C)C)n2)n1 | 22.32
CNc1ncc(C(=O)N2CCOC(C(=O)N3CCCCCC3)C2)cn1 (stereo not given) | -4.246
O=C(Cc1cccnc1)N1CCCC(n2cncn2)C1 (stereo not given) | -17.88
COc1cccc(OC2CN(C(=O)c3ccoc3C)C2)c1 | -6.916
CCc1cc(C(=O)N2CCC(c3cc4ncccc4cn3)CC2)no1 | -43.86
COCCN1CCO[C@H]2CN(Cc3cc[nH]n3)C[C@H]21.O=C(O)C(F)(F)F.O=C(O)C(F)(F)F | -6.862
O=C(CSC1CCCC1)N1CCN(C(=O)C2CC2c2cccs2)CC1 (stereo not given) | 19.24
COc1ccc(CNC(C)c2ccc(Cl)cc2)c(OC)c1OC (stereo not given) | 4.187
COC(=O)C(NC(=O)Nc1ccc(C(C)=O)cc1)C(C)C (stereo not given) | 6.824
CC1CCC(NS(=O)(=O)CC(=O)NCC2CCC2)CC1 (stereo not given) | 57.41
NC(=O)C1(CCCc2ccccn2)CCCN(Cc2ncc[nH]2)C1 (stereo not given) | -6.495
COc1ccc(N(c2ccc(OC)cc2)c2ccc(C(=O)O)s2)cc1 | 27.51
COc1ccc(Cl)cc1CCNC(=O)NCc1ncnn1C | 19.31

Source: ChEMBL document CHEMBL3988442, “University of Dundee, Small-Polar-MMV Screening Library” (2021)
